Data from PubChem BioAssay AID1159580 (chemical genetic matrix, 2015).
Among all 5,500 compounds or so, about 2,000 (36%) were called active. Another 18% or so got no clear call; they are omitted. Cut-off read from the data, not from the text of the source: active = normalized growth mostly below about 0.91 (no sharp cut-off); inconclusive = no clear call, values can overlap the other calls; inactive = mostly above about 0.92. Some of the results follow.

Test: chemical genetic growth profiling, strain panel (AID 1159580);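 note: tested at 20 µM; growth read once vehicle control cultures reached saturation at 30 °C; 1 = growth at the plate median or of vehicle wells; lower values mean less growth of the strain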
Details: growth OD

Measured: normalized growth

CN[C@@H]1[C@H](OC2[C@H](O[C@H]3[C@H](O)[C@@H](O)[C@H](N=C(N)N)[C@@H](O)[C@@H]3N=C(N)N)O[C@@H](C)[C@]2(O)C=O)O[C@@H](CO)[C@H](O)[C@H]1O (stereo not given in full)
inactive: S. cerevisiae deletion strains, locus YKL009W, strain mrt4, active compounds read low 1.03 | S. cerevisiae deletion strains, locus YKL068W, active compounds read low 1 | S. cerevisiae deletion strains, locus YKL085W, strain MDH1 (second series), active compounds read low 1 | S. cerevisiae deletion strains, locus YKL085W, strain MDH1, active compounds read low 1 | S. cerevisiae deletion strains, locus YKL160W, strain elf1, active compounds read low 1.02 | S. cerevisiae deletion strains, locus YKL190W, strain CNB1, active compounds read low 0.997 | S. cerevisiae deletion strains, locus YKR001C, strain vps1, active compounds read low 1.01 | S. cerevisiae deletion strains, locus YKR026C, strain gcn3, active compounds read low 1 | S. cerevisiae deletion strains, locus YKR091W, strain srl3, active compounds read low 1.01 | S. cerevisiae deletion strains, locus YLL001W, strain dnm1, active compounds read low 1.03 | S. cerevisiae deletion strains, locus YLL026W, active compounds read low 1.02 | S. cerevisiae deletion strains, locus YLL041C, strain sdh2, active compounds read low 1 | S. cerevisiae deletion strains, locus YLR027C, strain aat2, active compounds read low 1.02 | S. cerevisiae deletion strains, locus YLR039C, strain RIC1, active compounds read low 0.997 | S. cerevisiae deletion strains, locus YLR058C, strain SHM2, active compounds read low 1.01 | S. cerevisiae deletion strains, locus YLR102C, strain apc9, active compounds read low 1.01 | S. cerevisiae deletion strains, locus YLR113W, strain HOG1, active compounds read low 0.964 | S. cerevisiae deletion strains, locus YLR221C, strain rsa3, active compounds read low 0.989 | S. cerevisiae deletion strains, locus YLR258W, strain gsy2, active compounds read low 0.991 | S. cerevisiae deletion strains, locus YLR262C, strain YPT6 (second series), active compounds read low 1.04 | S. cerevisiae deletion strains, locus YLR262C, strain YPT6, active compounds read low 1.01 | S. cerevisiae deletion strains, locus YLR268W, strain sec22, active compounds read low 1 | S. cerevisiae deletion strains, locus YLR320W, strain mms22, active compounds read low 0.969 | S. cerevisiae deletion strains, locus YLR330W, strain CHS5, active compounds read low 1 | S. cerevisiae deletion strains, locus YLR342W, strain FKS1 (second series), active compounds read low 1.01 | S. cerevisiae deletion strains, locus YLR342W, strain FKS1, active compounds read low 1.04 | S. cerevisiae deletion strains, locus YLR357W, strain rsc2, active compounds read low 1.02 | S. cerevisiae deletion strains, locus YLR370C, strain arc18, active compounds read low 1.02 | S. cerevisiae deletion strains, locus YLR371W, strain rom2, active compounds read low 1.01 | S. cerevisiae deletion strains, locus YLR384C, strain iki3, active compounds read low 1.01 | S. cerevisiae deletion strains, locus YLR418C, strain cdc73, active compounds read low 1.02 | S. cerevisiae deletion strains, locus YML016C, strain PPZ1, active compounds read low 1.02 | S. cerevisiae deletion strains, locus YML032C, strain rad52, active compounds read low 1.01 | S. cerevisiae deletion strains, locus YML120C, strain ndi1, active compounds read low 1.02 | S. cerevisiae deletion strains, locus YML124C, strain tub3, active compounds read low 1.02 | S. cerevisiae deletion strains, locus YMR058W, strain fet3, active compounds read low 1.02 | S. cerevisiae deletion strains, locus YMR078C, strain ctf18, active compounds read low 1.02 | S. cerevisiae deletion strains, locus YMR125W, strain sto1, active compounds read low 0.969 | S. cerevisiae deletion strains, locus YMR129W, active compounds read low 1 | S. cerevisiae deletion strains, locus YMR205C, strain PFK2, active compounds read low 1.02 | S. cerevisiae deletion strains, locus YMR223W, strain ubp8, active compounds read low 1.02 | S. cerevisiae deletion strains, locus YMR231W, strain pep5, active compounds read low 0.997 | S. cerevisiae deletion strains, locus YMR263W, strain SAP30, active compounds read low 1.01 | S. cerevisiae deletion strains, locus YMR307W, strain GAS1, active compounds read low 0.965 | S. cerevisiae deletion strains, locus YNL067W, strain RPL9B, active compounds read low 1.01 | S. cerevisiae deletion strains, locus YNL071W, strain lat1, active compounds read low 0.992 | S. cerevisiae deletion strains, locus YNL128W, strain TEP1, active compounds read low 1.01 | S. cerevisiae deletion strains, locus YNL153C, strain GIM3, active compounds read low 1.01 | S. cerevisiae deletion strains, locus YNL183C, strain NPR1, active compounds read low 0.938 | S. cerevisiae deletion strains, locus YNL209W, strain ssb2, active compounds read low 0.998 | S. cerevisiae deletion strains, locus YNL233W, strain BNI4, active compounds read low 1.01 | S. cerevisiae deletion strains, locus YNL248C, strain rpa49, active compounds read low 0.962 | S. cerevisiae deletion strains, locus YNL250W, strain rad50, active compounds read low 1.02 | S. cerevisiae deletion strains, locus YNL271C, strain bni1, active compounds read low 1.01 | S. cerevisiae deletion strains, locus YNL298W, strain CLA4, active compounds read low 1.02 | S. cerevisiae deletion strains, locus YNL307C, strain MCK1, active compounds read low 1.02 | S. cerevisiae deletion strains, locus YNL322C, strain KRE1 (second series), active compounds read low 1 | S. cerevisiae deletion strains, locus YNR049C, strain mso1, active compounds read low 0.999 | S. cerevisiae deletion strains, locus YNR052C, strain pop2, active compounds read low 1 | S. cerevisiae deletion strains, locus YOL006C, strain TOP1, active compounds read low 1.01 | S. cerevisiae deletion strains, locus YOL012C, strain htz1 1.07 | S. cerevisiae deletion strains, locus YOL147C, strain pex11, active compounds read low 1.01 | S. cerevisiae deletion strains, locus YOR001W, strain rrp6, active compounds read low 1.04 | S. cerevisiae deletion strains, locus YOR061W, strain CKA2, active compounds read low 1.01 | S. cerevisiae deletion strains, locus YOR069W, strain VPS5, active compounds read low 1.01 | S. cerevisiae deletion strains, locus YOR070C, strain gyp1, active compounds read low 0.987 | S. cerevisiae deletion strains, locus YOR080W, strain dia2, active compounds read low 1 | S. cerevisiae deletion strains, locus YOR083W, strain WHI5, active compounds read low 0.989 | S. cerevisiae deletion strains, locus YOR106W, strain vam3, active compounds read low 1.03 | S. cerevisiae deletion strains, locus YOR136W, strain idh2, active compounds read low 1.02 | S. cerevisiae deletion strains, locus YOR144C, strain elg1, active compounds read low 1.02 | S. cerevisiae deletion strains, locus YOR184W, strain ser1, active compounds read low 1.03 | S. cerevisiae deletion strains, locus YOR231W, strain MKK1, active compounds read low 0.979 | S. cerevisiae deletion strains, locus YOR265W, strain rbl2, active compounds read low 1.01 | S. cerevisiae deletion strains, locus YOR270C, strain vph1, active compounds read low 1.02 | S. cerevisiae deletion strains, locus YOR290C, strain snf2, active compounds read low 0.977 | S. cerevisiae deletion strains, locus YOR316C, strain cot1, active compounds read low 1.01 | S. cerevisiae deletion strains, locus YPL051W, strain arl3, active compounds read low 1.01 | S. cerevisiae deletion strains, locus YPL055C, strain LGE1, active compounds read low 1.01 | S. cerevisiae deletion strains, locus YPL078C, strain atp4, active compounds read low 1.04 | S. cerevisiae deletion strains, locus YPL106C, strain sse1, active compounds read low 0.987 | S. cerevisiae deletion strains, locus YPL240C, strain hsp82, active compounds read low 1.01 | S. cerevisiae deletion strains, locus YPL241C, strain CIN2, active compounds read low 1 | S. cerevisiae deletion strains, locus YPL256C, strain CLN2, active compounds read low 0.976 | S. cerevisiae deletion strains, locus YPR119W, strain clb2, active compounds read low 1.01 | S. cerevisiae deletion strains, locus YPR141C, strain kar3, active compounds read low 1.01 | S. cerevisiae deletion strains, locus YPR163C, strain tif3, active compounds read low 1.02 | S. cerevisiae deletion strains, locus YPR167C, strain met16, active compounds read low 1.02 | S. cerevisiae deletion strains, strain wtn01, active compounds read low 1.01 | S. cerevisiae strains, strain wild type, active compounds read low 1.01
